Values joined by “and” are separate entries in the source; they are usually repeats but may differ in a detail not shown here. Equal values may be shown once. Among all 6,400 compounds or so, about 610 (9.5%) were called active. No stated cut-off is given here; in the data, active means activity change below about -70%; inconclusive means no clear call, values can overlap the other calls; inactive means above that. Many of the other results were omitted from the sample, so actives are more common in it than they were. More than one record can exist for a structure, and the calls need not agree.
Experiment: T. gondii ME49Luc in HeLa cells, luciferase assay, 72 h, no IFN-y (AID 1259421)
Conditions: stronger effect = lower value, concentration not given here

Row | Compound | activity change, negative = inhibition
1 | CC[C@H](C)[C@@H]([C@@H](CC(=O)N1CCC[C@H]1[C@H](OC)[C@@H](C)C(=O)N[C@@H](Cc1ccccc1)c1nccs1)OC)N(C)C(=O)[C@@H](NC(=O)[C@H](C(C)C)N(C)C)C(C)C | -85.6% (active)
2 | N#Cc1ccc(C(c2ccc(C#N)cc2)n2cncn2)cc1 | 0.399% (inactive)
3 | Cc1nc2ccccc2n1Cc1ccc(Cl)cc1 | -8.55% (inactive)
4 | N#Cc1c(N)nc(SCc2csc(-c3ccc(Cl)cc3)n2)c(C#N)c1-c1ccc(OCCO)cc1 | -62.2% (inactive)
5 | [2H]C([2H])([2H])C(O)(CCO[C@@H](C)[C@H]1CC[C@H]2/C(=C/C=C3/C[C@@H](O)C[C@H](O)C3=C)CCC[C@]12C)C([2H])([2H])[2H] | 0.514% (inactive)
6 | COc1cc([C@@H]2c3cc4c(cc3[C@H](O)[C@H]3COC(=O)[C@@H]23)OCO4)cc(OC)c1OC | -71% (active)
7 | CNC(=O)c1c(F)cccc1Nc1nc(Nc2cc3c(cc2OC)CCN3C(=O)CN(C)C)nc2[nH]ccc12 | -10.7% (inactive)
8 | CC(=O)O[C@]1(C(C)=O)CCC2C3C[C@H](C)C4=CC(=O)CC[C@]4(C)C3CC[C@@]21C (some centres undefined) | 15% (inactive)
9 | CCCCCCCC(=O)O | 9.6% (inactive) and 5.48% (inactive)
10 | N[C@@H]1CCCCN(c2c(F)cc3c(=O)c(C(=O)O)cn(C4CC4)c3c2Cl)C1 | 4.72% (inactive)
11 | Cc1nc2sccn2c(=O)c1CCN1CCC(=C(c2ccc(F)cc2)c2ccc(F)cc2)CC1 | -60.2% (inactive) and 18.5% (inactive)
12 | COc1ccc(/C=C/C(=O)c2cc(O)ccc2O)cc1 | 13.6% (inactive)
13 | CCOC(=O)[C@H](CCc1ccccc1)N[C@@H](C)C(=O)N1C(=O)N(C)C[C@@H]1C(=O)O | 6.47% (inactive)
14 | Nc1nnnn1-c1ccccc1 | 6.66% (inactive)
15 | CNc1cc(OC)c(C(=O)N[C@@H]2CCN(Cc3ccccc3)[C@H]2C)cc1Cl | 15.3% (inactive)
16 | COc1cc(CCC(C)=O)ccc1O | 7.65% (inactive)
17 | O=C(Nc1ccc([N+](=O)[O-])cc1Cl)c1cc(Cl)ccc1O | -93% (active) and 4.01% (inactive)
18 | NS(=O)(=O)OC[C@@H]1C[C@@H](n2ccc3c(N[C@H]4CCc5ccccc54)ncnc32)C[C@@H]1O | -17.2% (inactive)
19 | O=C(NS(=O)(=O)c1ccc(Br)s1)c1ccc(Cl)cc1Cl | 15.3% (inactive)
20 | CN1Cc2c(C(=O)OC(C)(C)C)ncn2-c2ccsc2C1=O | 4.12% (inactive) and 13% (inactive)
21 | CC(C)Nc1nc2cc(Cl)c(Cl)cc2n1[C@H]1O[C@@H](CO)[C@H](O)[C@@H]1O | -13.6% (inactive)
22 | COc1ccc(CCCOC(Cn2ccnc2)c2ccc(OC)cc2)cc1 (centres undefined) | -72.3% (active)
23 | CC(=O)NS(=O)(=O)c1ccc(NC(=O)c2ccccc2C(=O)O)cc1 | 1.07% (inactive)
24 | N#CC[C@@H](C1CCCC1)n1cc(-c2ncnc3[nH]ccc23)cn1 | 1.99% (inactive)
25 | CC(C)(C)/[N+]([O-])=C/c1ccc(S(=O)(=O)O)cc1S(=O)(=O)O | 8.6% (inactive)

Row | Compound | activity change, negative = inhibition
26 | CC1=CC(=O)c2ccccc2C1=O | 2.88% (inactive) and 20.5% (inactive)
27 | C=CC1CN2CCC1CC2[C@@H](O)c1ccnc2ccc(OC)cc12 (some centres undefined) | 21.1% (inactive)
28 | COc1c(O)cc2c(c1O)[C@H]1O[C@H](CO)[C@@H](O)[C@H](O)[C@@H]1OC2=O | -5.41% (inactive)
29 | Cc1csc(-c2nnc(Nc3ccc(Oc4ncccc4-c4ccnc(N)n4)cc3)c3ccccc23)c1 | -85.1% (active)
30 | Fc1ccc(-n2cc(CCCCN3CCC4(CC3)OCc3ccccc34)c3ccccc32)cc1 | -77.2% (active)
31 | C=C[C@@H]1C[C@]1(NC(=O)[C@@H]1C[C@@H](Oc2ncc(OC)c3ccc(Cl)cc23)CN1C(=O)[C@@H](NC(=O)OC(C)(C)C)C(C)(C)C)C(=O)NS(=O)(=O)C1CC1 | -73.7% (active)
32 | NCC(=O)N1C[C@H](NC(=O)c2ccccc2)C[C@H]1C(=O)O | 17.6% (inactive)
33 | CCN(CC)CCCCC(NC(=O)c1ccc([N+](=O)[O-])cc1)c1ccccc1 (centres undefined) | 34.1% (inactive)
34 | CC1(COc2ccc(CC3SC(=O)NC3=O)cc2)CCCCC1 (centres undefined) | 54.6% (inactive) and 38.2% (inactive)
35 | COc1nc2ccc(Br)cc2cc1[C@@H](c1ccccc1)[C@@](O)(CCN(C)C)c1cccc2ccccc12 | 48% (inactive)
36 | COc1cc(OC2CCN(C)CC2)ccc1Nc1ncc2c(n1)n(C1CCCC1)c(=O)n2C | -32% (inactive)
37 | O=C(Nc1cccc(Cl)c1)Nc1ncc(CCNc2ncnc3ccsc23)s1 | -92.1% (active)
38 | CCOC(=O)CSCCC1NC(C(=O)O)CS1 (centres undefined) | 6.06% (inactive) and 14% (inactive)
39 | Cc1cc(=O)oc2c(C=O)c(O)ccc12 | 16.5% (inactive)
40 | Oc1ccc([C@H]2Oc3cc(O)cc(O)c3C[C@H]2O)cc1 | 0.946% (inactive)
41 | O=c1[nH]c(=O)c2[nH]c(=O)[nH]c2[nH]1 | 3.85% (inactive)
42 | CC(C)COC(=O)c1ccc(N)cc1 | 47.4% (inactive)
43 | CNC(=O)[C@H]1O[C@@H](n2cnc3c(NCc4cccc(I)c4)nc(Cl)nc32)[C@H](O)[C@@H]1O | -25.8% (inactive)
44 | CO[C@H]1C=CO[C@@]2(C)Oc3c(C)c(O)c4c(O)c(c(/C=N/N5CCN(C6CCCC6)CC5)c(O)c4c3C2=O)NC(=O)/C(C)=C\C=C[C@H](C)[C@H](O)[C@@H](C)[C@@H](O)[C@@H](C)[C@H](OC(C)=O)[C@@H]1C | -5.33% (inactive)
45 | CCCCCCCC/C=C/CCCCCCCC(=O)NCc1ccc(O)c(OC)c1 | 6.46% (inactive)
46 | COc1cc2ncnc(Nc3ccc(F)c(Cl)c3)c2cc1NC(=O)/C=C/CN1CCCCC1 | -80.3% (active)
47 | O=C(O)CN1C(=O)c2cccc3cccc(c23)C1=O | 4.44% (inactive) and 1.05% (inactive)
48 | O=C(Nc1ccccc1-c1cn2c(CN3CCNCC3)csc2n1)c1cnc2ccccc2n1 | -11.3% (inactive)
49 | Nc1nc2c(ncn2[C@@H]2O[C@@H](CO)[C@@H](O)[C@H]2O)c(=O)[nH]1 | -3.02% (inactive)
50 | COc1ccc(/C=C/C(=O)c2ccc(O)cc2O)cc1 | 82.9% (inactive)

Row | Compound | activity change, negative = inhibition
51 | NC(=O)c1cnc(N[C@@H]2CCCC[C@@H]2N)nc1Nc1cccc(-n2nccn2)c1 | -82.6% (active) and -7.89% (inactive)
52 | CC(C)n1c(/C=C/[C@@H](O)C[C@@H](O)CC(=O)O)c(-c2ccc(F)cc2)c2ccccc21 | -79.8% (active) and 10.3% (inactive)
53 | COc1ccc(Cl)cc1C(=O)NCCc1ccc(C(=O)O)cc1 | 10.3% (inactive)
54 | CC1=C(C(=O)O)N2C(=O)[C@@H](NC(=O)C(N)c3ccc(O)cc3)[C@H]2SC1 (some centres undefined) | 4.06% (inactive)
55 | CCCOc1ccc2nc(NC(=O)OC)sc2c1 | 106% (inactive)
56 | O=C(O)Cc1ccc(OCCNC[C@H](O)c2ccccc2)cc1 | 15.6% (inactive) and 5.18% (inactive)
57 | CC(NCCc1ccc(O)cc1)C(O)c1ccc(O)cc1 (centres undefined) | 1.92% (inactive) and 4.83% (inactive)
58 | Cc1[nH]c(/C=C2\C(=O)Nc3ccc(S(=O)(=O)N(C)c4cccc(Cl)c4)cc32)c(C)c1C(=O)N1CCN(C)CC1 | -35.8% (inactive)
59 | C=CCN1CC(C(=O)N(CCCN(C)C)C(=O)NCC)CC2c3cccc4[nH]cc(c34)CC21 (centres undefined) | 5.12% (inactive)
60 | C[C@H](CCC(=O)NCC(=O)O)[C@H]1CCC2C3C(C[C@H](O)[C@@]21C)[C@@]1(C)CC[C@@H](O)CC1C[C@H]3O (some centres undefined) | 3.03% (inactive)
61 | CCCCCCCCCCCCCC[C@@H](O)[C@@H](O)[C@@H](N)CO | 24.8% (inactive)
62 | COCCCCC(=NOCCN)c1ccc(C(F)(F)F)cc1 | 4.87% (inactive)
63 | NCCC(O)(P(=O)(O)O)P(=O)(O)O | -2.86% (inactive)
64 | COCC(=O)O[C@]1(CCN(C)CCCc2nc3ccccc3[nH]2)CCc2cc(F)ccc2[C@@H]1C(C)C | -74.4% (active) and -72.6% (active)
65 | CCn1c2ccccc2c2cc(Nc3ccnc(NCCCN4CCOCC4)n3)ccc21 | -53.7% (inactive)
66 | C[C@H](NC(=O)C(C)(C)Oc1ccc(C(F)(F)F)cn1)[C@@H](Cc1ccc(Cl)cc1)c1cccc(C#N)c1 | -17.6% (inactive)
67 | CC(=O)O[C@@H]1CC2C(C)(CC[C@H](O)C2(C)C)C2CC[C@]3(C)C(=CC(=O)O[C@H]3c3ccoc3)C21C (some centres undefined) | -5.23% (inactive)
68 | CC1(C)C2CC[C@]3(C)[C@H](C(=O)C=C4[C@@H]5C[C@@](C)(C(=O)O)CC[C@]5(C)CC[C@]43C)[C@@]2(C)CC[C@@H]1OC(=O)CCC(=O)O (some centres undefined) | 6.15% (inactive) and 3.75% (inactive)
69 | COC(=O)c1c(C)c2c(c(C)c1O)OC(=O)c1c(C)c(Cl)c(O)c(Cl)c1O2 | -3.73% (inactive)
70 | COc1ccnc2[nH]cc(C(=O)C(=O)N3CCN(C(=O)c4ccccc4)C[C@H]3C)c12 | 5.24% (inactive)
71 | C=C1C(=O)O[C@@H]2[C@H]3O[C@]3(C)CC/C=C(\C)CC[C@@H]12 | 6.15% (inactive)
72 | NCCNS(=O)(=O)c1cccc2cnccc12 | 1.67% (inactive)
73 | O=C(O)CC(O)(CC(=O)[O][Bi]1[O]C(=O)CC(O)(CC(=O)O)C(=O)[O]1)C(=O)O (centres undefined) | 22.8% (inactive)
74 | COc1cc(SC)ccc1-c1nc2ccncc2[nH]1 | -3.26% (inactive)
